This passage reports Potency results from PubChem BioAssay (Tox21).

Test [1] can be described thus: p53 small molecule agonists, cell-based qHTS assay with rat liver microsomes (AID 1963578). In outline:
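p53RE-bla cells were exposed to compounds together with rat liver microsomes (0.5 mg/mL final) and NADPH (0.5 mg/mL final) for 16 h at 37 C, then read by LiveBLAzer beta-lactamase fluorescence after 2 h at room temperature.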

Test [2] is described as follows: p53 small molecule agonists, cell-based qHTS assay with rat liver microsomes: qHTS cell viability counter screen (AID 1963580). Further: nearly all actives have a fitted effect of over 45% in size. In outline: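 In HCT-116 cells carrying a p53 response element-bla reporter, compounds were metabolically activated in situ by rat liver microsomes with NADPH over 16 h. Cell ATP content then served as the cytotoxicity measure.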
Test [3] can be described thus: p53 small molecule agonists, cell-based qHTS assay: qHTS cell viability counter screen (AID 1963581). Further: nearly all actives have a fitted effect of over 45% in size. In outline:
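Compounds are pinned onto HCT-116 p53RE-bla cells and left 16 h at 37 C. Following the reporter FRET read, ATP is quantified by CellTiter-Glo luminescence after 30 min at room temperature.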

For test [4], the target named is 5-hydroxytryptamine receptor 2A (Homo sapiens) (UniProt P28223). The experiment in a line: 5-hydroxytryptamine receptor 2A (HTR2A) small molecule antagonists, cell-based qHTS assay (AID 1963586). Further: nearly all actives have a fitted effect of over 45% in size. Further: potency means the concentration at half of the fitted maximal effect. In outline:
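Antagonist-mode intracellular calcium assay: DOI (4 nM) added after 5 min compound pre-incubation at room temperature to dye-loaded HTR2A-CHO cells. Fluorescence followed for 3 min, sampled every second.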
Background: Quantitative high-throughput screening tests each substance at several concentrations.

For test [5] the target is unchanged. The experiment in a line: 5-hydroxytryptamine receptor 2A (HTR2A) small molecule agonists, cell-based qHTS assay (AID 1963587). Further: nearly all actives have a fitted effect of over 30% in size. Further: potency means the concentration at half of the fitted maximal effect. In outline: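 HTR2A-CHO cells, plated 18 h at 37 C/5% CO2, dye-loaded 1 h at 37 C; compounds in DMSO added by pin tool (agonist mode). Intracellular calcium flux read as kinetic fluorescence on FDSS over 2 min at 1 s intervals.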
The target in test [6] is Muscarinic acetylcholine receptor M1 (Homo sapiens) (UniProt P11229). Briefly: Cholinergic receptor muscarinic 1 (CHRM1) small molecule agonists, cell-based qHTS assay (AID 1963589). Further: nearly all actives have a fitted effect of over 35% in size. In outline:
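Stable CHRM1-CHO cells (human receptor) were incubated 18 h, dye-loaded for 1 h at 37 C and exposed to test compounds for agonist activity, with calcium-dependent fluorescence followed kinetically.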

For test [7], the target named is Beta-2 adrenergic receptor (Homo sapiens) (UniProt P07550). The experiment in a line: Adrenergic beta2 receptor (ADRB2) small molecule antagonists, cell-based qHTS assay (AID 1963592). Further: nearly all actives have a fitted effect of over 50% in size. Further: potency means the concentration at half of the fitted maximal effect. In outline: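 Cells (CHO, stable ADRB2 overexpression) incubated 18-20hr at 37C; compounds added from DMSO; agonist mix (1nM isoproterenol, 100uM IBMX, 25uM Ro-20-1724) added; 0.5hr RT; d2-cAMP and anti-cAMP-cryptate added; 1hr RT; 665/615 nm read.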

Test [8] addresses D(2) dopamine receptor (Homo sapiens) (UniProt P14416). The experiment in a line: Dopamine D2 receptor (DRD2) small molecule antagonists, cell-based qHTS assay (AID 1963595; active means well fitted inhibition curve with a large enough effect in the signal ratio in the repeat runs, with a control signal flat; the % refers to the signal ratio; further: potency means the concentration at half of the fitted maximal effect). The gist of the method: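 Stable D2 receptor HEK293 line, 24 h after seeding. Compound preincubated 10 min, then quinpirole (12 nM) with forskolin analogue NKH477 (200 nM), 30 min, room temperature. Detection by time-resolved FRET of cAMP.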

The target of test [9] is Beta-2 adrenergic receptor (Homo sapiens) (UniProt P07550). The experiment in a line: Adrenergic beta2 receptor (ADRB2) small molecule agonists, cell-based qHTS assay (AID 1963593).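 Further: CHO cells stably overexpressing human ADRB2.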 In outline:
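CHO cells stably over-expressing ADRB2 were plated overnight at 37C, then dosed with compounds plus a stimulation mix containing 100uM IBMX and 25uM Ro-20-1724 for 0.5hr at room temperature. cAMP was measured by HTRF competition, 1hr.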

In test [10] the target is KiSS-1 receptor (Homo sapiens) (UniProt Q969F8). The experiment in a line: Human kisspeptin (KISS1R) small molecule agonists, calcium flux assay in KISS1R-HEK293 cells (AID 1920064; active means well fitted activation curve with a large enough effect in the repeat runs). The gist of the method:
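Intracellular calcium mobilization in KISS1R-HEK293 cells was recorded by fluorescence (Ex/Em 480/540) for 3 min following compound addition to cells pre-loaded 1 h with calcium dye.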
On the technique in general: Calcium flux is commonly read through the fluorescence of an indicator in the cells.

Test [11] can be described thus: G protein-coupled receptor (GPCR) small molecule agonists, calcium flux assay: HEK293 wild type cell line counter screen (AID 1920065). The gist of the method: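 In this agonist-mode screen, ATP is the positive control and DMSO the vehicle. Cells grow 18 h before a 1 h dye incubation at 37 C; signal is taken at Ex/Em 480/540 over 3 min.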
Test [12] in a line: p53 small molecule agonists, cell-based qHTS assay with human liver microsomes: qHTS cell viability counter screen (AID 1963579). Further: nearly all actives have a fitted effect of over 45% in size. The gist of the method:
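p53RE-bla cells (4,000/well) were pre-incubated 5 h at 37 C, then given compounds in DMSO plus human liver microsomes (0.5 mg/mL final) and NADPH (0.5 mg/mL final) for 16 h at 37 C. Viability was read by CellTiter-Glo luminescence.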

The target in test [13] is Muscarinic acetylcholine receptor M1 (Homo sapiens) (UniProt P11229). The experiment in a line: Cholinergic receptor muscarinic 1 (CHRM1) small molecule antagonists, cell-based qHTS assay (AID 1963588). Further: nearly all actives have a fitted effect of over 40% in size. The gist of the method:
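CHRM1-CHO calcium-flux assay, antagonist mode. Cells were seeded 18 h, dye-loaded 1 h at 37 C and given compound for 5 min at RT, then acetylcholine was added at 50nM. FDSS fluorescence was read 3 min; 15 concentrations, three runs.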

Test [14] has as its target D(2) dopamine receptor (Homo sapiens) (UniProt P14416). The experiment in a line: Dopamine D2 receptor (DRD2) small molecule agonists, cell-based qHTS assay (AID 1963594). Further: nearly all actives have a fitted effect of over 35% in size. In outline: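 HEK293 cells stably expressing DRD2 were cultured 24 h at 37 C, then given Ro20-1724 (0.1 mM final) and compounds for 10 min at room temperature. NKH477 (200nM) was then added for 30 min. cAMP was read by HTRF.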

The target in test [15] is Gonadotropin-releasing hormone receptor (Homo sapiens) (UniProt P30968). The experiment in a line: Human gonadotropin-releasing hormone receptor (GnRHR) small molecule agonists, calcium flux assay in GnRHR-HEK293 cells (AID 1920063). Further: nearly all actives have a fitted effect of over 35% in size. The gist of the method:
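Tox21-format agonist screen using human GnRHR-expressing HEK293 cells and a fluorescent calcium dye; kinetic 3-min fluorescence reading after compound addition, 15-point concentration series run in triplicate.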

The nature of test [16]: cAMP Responsive Elements (CRE) small molecule agonists, cell-based qHTS assay (AID 1963590). The gist of the method: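 FRET-based beta-lactamase readout (LiveBLAzer B/G, 2 h RT) quantified CRE activation in HEK 293T CRE-bla cells after 3 h treatment with DMSO-dissolved compounds.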
A short description of test [17]: cAMP Responsive Elements (CRE) small molecule antagonists, cell-based qHTS assay (AID 1963591; active means well fitted inhibition curve with a large enough effect in the signal ratio in the repeat runs, not every such curve was filed as active; the % refers to the signal ratio). In outline: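 qHTS in CRE-bla HEK 293T cells: compound in DMSO, then 0.25 uM NKH477 (final), 3 h at 37 °C/5% CO2; beta-lactamase FRET read-out after 2 h substrate incubation.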
Test [18] can be described thus: p53 small molecule agonists, cell-based qHTS assay with human liver microsomes (AID 1963577). In outline: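 p53RE-bla reporter cells were pre-incubated 5 h at 37 C, then treated with compounds plus human liver microsomes (0.5 mg/mL final) and NADPH (0.5 mg/mL final) for 16 h at 37 C. Beta-lactamase activity was read by LiveBLAzer fluorescence after 2 h at room temperature.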

Test [19] can be described thus: p53 small molecule agonists, cell-based qHTS assay (AID 1963582; active means well fitted activation curve with a large enough effect in the signal ratio in the repeat runs, not every such curve was filed as active; the % refers to the signal ratio). In outline:
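Agonist activity was scored from beta-lactamase FRET fluorescence in p53RE-bla cells treated 16 h at 37 C with compounds in DMSO, substrate incubation being 2 h at room temperature.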

Inconclusive results are not listed. The source made the active and inactive calls. Unless noted, the call rests on the fitted dose curve.

Chain of Muscarinic acetylcholine receptor M1 (Homo sapiens) (P11229 whole entry, looked up): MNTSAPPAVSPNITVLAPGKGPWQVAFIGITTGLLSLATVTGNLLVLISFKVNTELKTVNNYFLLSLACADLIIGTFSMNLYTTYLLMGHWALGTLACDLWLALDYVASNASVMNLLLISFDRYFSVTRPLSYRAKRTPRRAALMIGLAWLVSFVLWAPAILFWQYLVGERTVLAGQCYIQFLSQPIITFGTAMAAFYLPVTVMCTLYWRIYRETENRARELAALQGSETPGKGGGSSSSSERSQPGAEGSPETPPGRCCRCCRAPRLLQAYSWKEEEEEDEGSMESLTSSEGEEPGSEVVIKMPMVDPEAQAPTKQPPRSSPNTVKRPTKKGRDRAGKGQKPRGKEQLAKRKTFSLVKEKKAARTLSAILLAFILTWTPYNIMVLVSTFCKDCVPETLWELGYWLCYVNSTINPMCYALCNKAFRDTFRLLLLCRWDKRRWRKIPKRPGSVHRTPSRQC
Chain of Gonadotropin-releasing hormone receptor (Homo sapiens) (P30968 whole entry, looked up): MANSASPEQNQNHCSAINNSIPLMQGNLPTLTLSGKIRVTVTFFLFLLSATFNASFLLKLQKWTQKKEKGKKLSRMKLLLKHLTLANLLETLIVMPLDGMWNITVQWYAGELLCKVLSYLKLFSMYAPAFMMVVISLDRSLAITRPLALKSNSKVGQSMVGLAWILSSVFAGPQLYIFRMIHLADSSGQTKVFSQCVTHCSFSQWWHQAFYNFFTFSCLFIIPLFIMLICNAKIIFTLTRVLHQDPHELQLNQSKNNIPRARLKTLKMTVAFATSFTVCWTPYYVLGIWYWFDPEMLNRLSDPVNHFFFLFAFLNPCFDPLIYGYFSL
Chain of 5-hydroxytryptamine receptor 2A (Homo sapiens) (P28223 whole entry, looked up): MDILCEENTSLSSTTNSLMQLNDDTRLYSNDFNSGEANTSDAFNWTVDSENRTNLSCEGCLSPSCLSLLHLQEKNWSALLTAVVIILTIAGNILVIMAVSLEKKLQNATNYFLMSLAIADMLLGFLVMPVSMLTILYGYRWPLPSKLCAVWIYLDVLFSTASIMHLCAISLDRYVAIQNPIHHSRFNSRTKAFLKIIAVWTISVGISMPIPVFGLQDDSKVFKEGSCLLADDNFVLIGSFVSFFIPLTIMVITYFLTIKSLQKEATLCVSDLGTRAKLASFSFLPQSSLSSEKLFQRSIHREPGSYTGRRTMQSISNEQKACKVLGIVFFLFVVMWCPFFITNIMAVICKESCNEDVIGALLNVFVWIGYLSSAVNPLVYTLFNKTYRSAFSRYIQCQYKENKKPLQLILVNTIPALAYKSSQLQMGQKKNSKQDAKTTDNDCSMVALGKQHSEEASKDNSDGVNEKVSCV
Chain of D(2) dopamine receptor (Homo sapiens) (P14416 whole entry, looked up): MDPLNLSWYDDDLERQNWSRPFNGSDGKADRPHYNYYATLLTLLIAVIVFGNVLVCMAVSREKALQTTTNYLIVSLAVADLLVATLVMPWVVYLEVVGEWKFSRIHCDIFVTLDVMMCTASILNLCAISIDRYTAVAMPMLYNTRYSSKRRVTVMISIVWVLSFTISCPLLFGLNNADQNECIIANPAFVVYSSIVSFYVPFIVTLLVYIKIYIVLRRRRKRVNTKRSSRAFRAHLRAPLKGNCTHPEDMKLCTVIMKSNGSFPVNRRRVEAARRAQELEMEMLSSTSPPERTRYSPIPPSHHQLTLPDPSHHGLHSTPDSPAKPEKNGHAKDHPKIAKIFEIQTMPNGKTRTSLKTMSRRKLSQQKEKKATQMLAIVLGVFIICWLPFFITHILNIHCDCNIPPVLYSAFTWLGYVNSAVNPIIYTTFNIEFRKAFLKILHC
Chain of Beta-2 adrenergic receptor (Homo sapiens) (P07550 whole entry, looked up): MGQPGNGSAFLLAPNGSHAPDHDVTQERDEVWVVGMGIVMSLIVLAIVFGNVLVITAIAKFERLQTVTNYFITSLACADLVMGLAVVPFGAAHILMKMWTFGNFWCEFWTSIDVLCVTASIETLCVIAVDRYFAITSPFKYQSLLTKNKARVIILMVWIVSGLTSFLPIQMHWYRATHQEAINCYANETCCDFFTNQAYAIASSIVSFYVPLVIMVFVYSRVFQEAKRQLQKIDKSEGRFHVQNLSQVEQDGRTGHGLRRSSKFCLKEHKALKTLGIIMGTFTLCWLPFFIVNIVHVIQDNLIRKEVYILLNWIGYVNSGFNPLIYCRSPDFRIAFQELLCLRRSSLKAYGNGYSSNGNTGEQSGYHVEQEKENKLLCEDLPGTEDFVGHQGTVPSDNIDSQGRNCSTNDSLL
Chain of KiSS-1 receptor (Homo sapiens) (Q969F8 whole entry, looked up): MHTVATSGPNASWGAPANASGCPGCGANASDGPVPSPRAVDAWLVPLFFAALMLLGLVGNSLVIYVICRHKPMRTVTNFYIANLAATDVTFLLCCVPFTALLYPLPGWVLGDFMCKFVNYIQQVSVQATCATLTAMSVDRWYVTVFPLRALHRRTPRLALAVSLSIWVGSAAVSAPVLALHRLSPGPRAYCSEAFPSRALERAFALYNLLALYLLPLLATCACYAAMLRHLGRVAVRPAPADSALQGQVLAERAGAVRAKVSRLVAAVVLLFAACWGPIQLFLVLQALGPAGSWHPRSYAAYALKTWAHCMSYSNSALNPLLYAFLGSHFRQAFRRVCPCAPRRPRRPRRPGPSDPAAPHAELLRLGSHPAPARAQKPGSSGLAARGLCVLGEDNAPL

For `CCN(CC)CCCN(c1ccccc1)C1Cc2ccccc2C1`, the Potency result in test [1], in [2], in [3], in test [5], in [6] and in test [8] was “inactive” each time. Besides, the figures for the Potency in test [4] and in [7] were 11.6 µM (active) and 0.106 µM (active), respectively.
As for `CCCCCCCC1CCC(=O)O1` (stereo not drawn), the Potency result in [4], in [5], in test [6], in test [7], in test [9] and in [8] was “inactive” throughout.
For `COC(=O)[C@H]1[C@H]2C[C@@H]3c4[nH]c5cc(OC)ccc5c4CCN3C[C@H]2C[C@@H](OC(=O)/C=C/c2ccc(O)c(OC)c2)[C@@H]1OC`, the Potency entry in test [10], in test [11], in test [1], in test [12], in test [2] and in test [3] was “inactive” throughout. The Potency entry in [4], in test [13] and in [14] was “inactive” in each case. The Potency in [5] is 19 µM (active).
`Nc1ccc(O)c([N+](=O)[O-])c1`: the Potency result in test [15], in test [11], in test [2], in test [5] and in test [13] was “inactive” each time.
Turning to `Cc1c[nH]c(=S)[nH]c1=O`, the Potency entry in test [15], in test [11], in [12], in test [2], in [3] and in test [4] was “inactive” each time. The Potency entry in test [5], in [13], in test [6], in [16], in [17] and in test [7] was “inactive” throughout. Moreover, the Potency entry in test [9], in test [14] and in [8] was “inactive” throughout.
As to `Cc1c(C)n(Cc2ccccc2)c2ccc(C(=O)OCCN(C)C)cc12`, the Potency entry in test [15], in test [11], in [18], in test [1], in test [2] and in [3] was “inactive” each time. Moreover, the Potency entry in [13], in [6], in test [16], in [7] and in test [14] was “inactive” in each case. For the same compound, the Potency in [4] was 16.3 µM (active); in test [8] it was 33.5 µM (active).
On to `CCC(C)n1ncn(-c2ccc(N3CCN(c4ccc(OC[C@H]5CO[C@](Cn6cncn6)(c6ccc(Cl)cc6Cl)O5)cc4)CC3)cc2)c1=O` (stereo partly drawn), for which the Potency entry in test [15], in test [11], in test [12], in test [2], in [3] and in [19] was “inactive” throughout. Besides, the Potency result in [16], in test [17], in [7], in test [9], in [14] and in test [8] was “inactive” throughout.
Take `CC[C@H]1OC(=O)[C@H](C)[C@@H](O[C@H]2C[C@@](C)(OC)[C@@H](O)[C@H](C)O2)[C@H](C)[C@@H](O[C@@H]2O[C@H](C)C[C@H](N(C)C)[C@H]2O)[C@](C)(O)C[C@@H](C)CN(C)[C@H](C)[C@@H](O)[C@]1(C)O`: the Potency result in test [10], in [11], in [18], in test [1], in [12] and in [2] was “inactive” in each case. Moreover, the Potency entry in test [3], in test [7], in [9], in [14] and in [8] was “inactive” in each case.
Consider `CC(=O)N(C)C`, for which the Potency entry in [4], in test [5], in test [13], in test [6], in [7] and in test [14] was “inactive” in each case. Further, the Potency entry in test [8] was “inactive”.
Consider `NC(=O)C1(N2CCCCC2)CCN(CCCN2c3ccccc3CCc3ccc(Cl)cc32)CC1`, for which the Potency result in [15], in test [11], in test [18], in test [1], in test [12] and in [2] was “inactive” throughout. Moreover, the Potency result in [13], in test [6] and in [14] was “inactive” each time. Further, the Potency in [4] was 0.103 µM (active); in test [8] it was 0.376 µM (active).
